The sample as a whole holds a higher share of hits than the screen did.
RMI FANCM FP – disruptors of RMI1/RMI2 association with MM2 peptide – biochemical, fluorescence polarization, human, primary screen; RMI core complex (RMI1/RMI2) binding to FANCM MM2 peptide, human; RMI core complex with F-MM2 peptide; active compounds read low; FP signal (polarization) at 33 µM; 70,000 tested, 0.58% active; AID 1159607, 2016; in the data active = FP signal below about 40
Active calls of the source: *; ! = not active in a repeat.

SMILES	RMI FANCM FP
CCc1nnc(NC(=O)CCN2C(=O)/C(=C\c3ccco3)SC2=S)s1	65
O=C(O)c1cc(O)ccc1O	62
C/C=C/C(=O)Nc1cc(C)nn1-c1nc2c(c(=O)[nH]1)CCC2	70
O=C(Nc1ccc2scnc2c1)c1ccc(CNS(=O)(=O)c2ccc(F)c(Cl)c2)cc1	102
O=C(c1csc(Nc2ccccc2)n1)N1CCN(c2ccccc2F)CC1	63
COc1ccc(-c2cc(=O)n(CC(=O)NCc3ccncc3)cn2)cc1	65
CC(=O)N1CCc2c(sc(N)c2C(N)=O)C1	69
O=C(CNS(=O)(=O)c1cccc2ccccc12)N1CCOC(c2ccccc2)C1 (stereo not given)	75
Cc1cc(NC(=O)CN2C(=O)/C(=C\c3cccs3)SC2=S)no1	54
COc1cc2ncnc(Sc3ccccn3)c2cc1OC	65
CC(C)c1cc(=O)[nH]c(-n2nc(-c3cccs3)cc2NC(=O)/C=C\c2ccc3c(c2)OCO3)n1	26*
Cc1ccccc1CSc1nc2c(sc(=S)n2-c2ccccc2)c(=O)n1C	67
COc1cccc2cc(C(=O)Nc3nnc(-c4cc(C)nn4C)o3)oc12	67
CN1CCN(CCS(=O)(=O)OCC(F)(F)F)CC1	60
O=C1N=C(N2CCN(c3ccccc3[N+](=O)[O-])CC2)S/C1=C/c1cccs1	18*
Cc1ccc(CNC(=O)c2cc3c(=O)n4ccccc4nc3n(CCO)c2=N)cc1	70
Cc1cc(NC(=O)CN2CCN(Cc3nc4ccccc4[nH]3)CC2)no1	59
COc1cc(=O)n(-c2ccc(C)cc2)nc1C(=O)N1CCN(C(c2ccccc2)c2ccccc2)CC1	55
COc1cccc2sc(Nc3nc4c(F)cc(F)cc4s3)nc12	28*
NC(=O)c1ccc[n+](CC(=O)c2ccc3c(c2)Cc2ccccc2-3)c1	71
O=C(Cc1ccc2c(c1)OCO2)N1CCCCC1	53
Cc1cccc(N2C(=O)/C(=C/C=C/c3ccco3)SC2=S)c1C	9*
COc1cc(C(=O)O/N=C2/C=C(C)C(=O)C=C2C(C)C)cc(OC)c1OC	75
O=C(CSc1ccc(-c2cccnc2)nn1)N1CCN(c2ccccc2)CC1	57
O=C(Nc1cccc(-c2ccc3nnc(-c4ccncc4)n3n2)c1)c1ccc(Cl)cc1	128
SMILES	RMI FANCM FP
O=C(NCc1ccc2[nH]c3c(c2c1)CCCC3)c1ccc(C(F)(F)F)cc1	43
COc1ccc(F)cc1S(=O)(=O)N1CCN(c2ccc(-c3ccc(F)cc3)nn2)CC1	81
COc1ccc(-c2oc(N=Cc3ccc(Cl)c([N+](=O)[O-])c3)c(C#N)c2-c2ccc(OC)cc2)cc1	62
COc1ccc2oc(-c3csc(NC(=O)c4cc([N+](=O)[O-])cc([N+](=O)[O-])c4)n3)cc2c1	60
CSc1scc2c1-c1nc(SCC(=O)C(C)(C)C)ncc1CC2	58
COc1cccc2sc(Nc3nc(C(C)(C)C)cs3)nc12	61
COc1cc(N=Cc2ccccc2OC(=O)c2cc(OC)c(OC)c(OC)c2)c(OC)cc1Cl	28*
O=C1C(c2ccccc2)=S=C2C(N3CCOCC3)=Nc3ccccc3N12	74
COC(=O)c1sc(-c2ccccc2)cc1NC(=O)c1cc2ccccc2cc1OC	58
Cc1ccc(C)c(S(=O)(=O)Nc2ccccc2F)c1	73
COCC(C)NC(=O)c1cc(-c2ccc(F)cc2)nc2c1c(C)nn2C1CCS(=O)(=O)C1 (stereo not given)	66
COc1cc(NC(=O)Cn2ccn(-c3ccc(OC)c(OC)c3)c(=O)c2=O)cc(OC)c1	55
O=C(CSc1ncnc2scc(-c3ccccc3)c12)Nc1cccc(-c2nc3ccccc3s2)c1	83
CCOc1ccc(NC(=O)C2CCCN2/C=C/C(=O)C(F)(F)F)cc1 (stereo not given)	62
CCOc1ccccc1N1C(=O)CNC1=S	55
CCN(CC)C(=O)c1cc([N+](=O)[O-])cc2c1-c1ccc([N+](=O)[O-])cc1C2=O	51
Cc1cc(=O)oc2cc(O)c(O)cc12	10*
O=S(=O)(NCC(c1ccsc1)N1CCc2ccccc2C1)c1cccc2ccccc12 (stereo not given)	80
CCN(CC)CCN(C(=O)c1ccnn1C)c1nc2c(C)ccc(Cl)c2s1	71
CCOC(=O)/C=C/c1ccc(-c2ccc([N+](=O)[O-])cc2)o1	61
O=C(OCC(O)CO)c1ccccc1Nc1ccnc2cc(Cl)ccc12 (stereo not given)	-4*!
COc1cc(/C=N\n2c(C)nc3c(ncn3-c3ccccc3)c2=O)cc(OC)c1OC	86
O=C(CCc1csc(NC(=O)c2ccc[nH]c2=O)n1)NCc1ccco1	60
Cc1c(C)c2c(c(C)c1O)CCC(C)(CN1CCN(c3cc(N4CCCC4)nc(N4CCCC4)n3)CC1)O2 (stereo not given)	55
O=[N+]([O-])c1ccc(SC2=NCCN2)c(Cl)c1	53
SMILES	RMI FANCM FP
N#CC(C#N)=Cc1cccn1S(=O)(=O)c1ccc(F)cc1F	59
CCOC(=O)c1c(NC(=O)c2ccc(C)c(S(=O)(=O)N3CCCC3)c2)sc2c1CCC2	59
CC(C)(C)C(=O)Nc1ccc2scnc2c1	55
O=c1c2cc(-c3ccc(F)cc3)nn2ccn1Cc1nc(-c2ccc3c(c2)OCO3)no1	122
C/C=C/C=N\NC(=O)N/N=C\C=C\C	62
N#C/C(=C\Nc1ccc(S(=O)(=O)N=C(N)N)cc1)c1nc(-c2ccc([N+](=O)[O-])cc2)cs1	104
Fc1ccc2nc(Nc3nnc(-c4ccco4)o3)sc2c1	80
N/C(CC(=O)Nc1ccc(F)c(F)c1F)=N/O	35*
Cc1ccc2nc(-c3ccc(OCC(=O)N=Nc4c(O)[nH]c5ccccc45)cc3)cc(-c3ccccc3)c2c1	20*
COCCN1CCCc2ccc(NS(=O)(=O)c3cc(C)c(C)cc3OC)cc21	60
O=C(CSc1nc(SCC(=O)c2ccccc2)c2c3c(sc2n1)CCC3)c1ccccc1	79
Cn1c(=NC(=O)C2=COCCO2)sc2cc(Cl)cc(Cl)c21	60
C[C@]12CC[C@@H]3c4ccc(OS(=O)(=O)O)cc4CC[C@H]3[C@@H]1CCC2=O	33*!
COc1cccc2cc(C(=O)Nc3nnc(-c4ccc(SC)cc4)o3)oc12	32*
O=C1Sc2cccc3cccc1c23	58*
O=C1NC(=Nc2ccccc2)SC1Cc1cccc([N+](=O)[O-])c1 (stereo not given)	-6*
COc1cc(CSc2nc(CC(=O)Nc3nccs3)cs2)cc(OC)c1	58
O=C(O)CC1SC(=Nc2ccc(O)cc2)NC1=O (stereo not given)	62
Cc1ccc(C)c(NC(=O)CSc2nnc(NC(=O)Cc3cccc4ccccc34)s2)c1	89
CC(=O)c1ccc(NC(=O)CCSc2ccc(F)cc2)cc1	54
COc1ccc(N2C(=O)c3ccc(C(=O)c4ccc5c(c4)C(=O)N(c4ccc(OC)cc4)C5=O)cc3C2=O)cc1	6*
COc1ccc(OCc2nc(-c3ccc(C)cc3)cs2)cc1	49
COC(=O)c1ccccc1NS(=O)(=O)c1cccc2cccnc12	61
Cc1ccc2oc(C(=O)NCCn3c(C)cc4ccccc43)cc2n1	26*
Cn1c(=O)c2cc(C(=O)Nc3ccc(C(F)(F)F)cc3)sc2n(C)c1=O	64
SMILES	RMI FANCM FP
O=[N+]([O-])c1cc(/C=N\N=C/c2csc([N+](=O)[O-])c2)cs1	55
Cc1ccc(S(=O)(=O)N=c2sc3cccc(C)c3n2C)cc1	55
CN1CCN(c2cc(OCCNC(=O)Nc3cccc(Cl)c3)ncn2)CC1	61
N#Cc1c2c(c(NCCN3CCCCCC3)n3c1nc1ccccc13)CCCC2	71
O=C(Cc1csc(Nc2cccc(C(F)(F)F)c2)n1)NCc1ccccn1	44
Oc1ccccc1C=Nc1ccccc1SCc1csc(-c2ccc(Cl)cc2)n1	50
